Measured values from PubChem BioAssay AID720597 (Broad Institute, 2013).
Potency and affinity values are given separately. Active and inactive are the calls of the source.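 The calls were made as follows: active = fitted half-maximal dose no more than twice the top valid tested dose, for compounds that lower signal; inconclusive = fit invalid, or curve flat with activity between -70 and -30; inactive = potency past limit, curve flat within ±30, or signal increasing.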

Target: NAD-dependent protein deacylase sirtuin-5, mitochondrial (Homo sapiens) (UniProt Q9NXA8)
Sequence (Q9NXA8 whole entry, looked up): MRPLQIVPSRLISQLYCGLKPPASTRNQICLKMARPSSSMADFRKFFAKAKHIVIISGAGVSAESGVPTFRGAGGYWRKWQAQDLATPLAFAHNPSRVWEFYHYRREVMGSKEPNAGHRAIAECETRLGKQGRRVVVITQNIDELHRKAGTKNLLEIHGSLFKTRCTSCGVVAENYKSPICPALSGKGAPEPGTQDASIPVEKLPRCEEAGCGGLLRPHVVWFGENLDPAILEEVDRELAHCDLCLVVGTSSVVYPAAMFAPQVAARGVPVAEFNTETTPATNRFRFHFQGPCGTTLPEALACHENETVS
Assay: blockers of sirtuin-5 peptide desuccinylation – biochemical, fluorescence imaging, cherry-pick, set 6, dose response (AID 720597);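 also: lower AMC signal can also come from blocking the trypsin step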
Conditions: Purified SirT5, succinyl-peptide-AMC/trypsin fluorescence; series mostly up to 15 µM

outcome, inactive:
O=C(CN1CCOCC1)N1CCCCN2[C@H](C1)[C@H](c1ccc(-c3ccccc3F)cc1)[C@@H]2CO
CCCC#Cc1ccc(CC[C@H]2O[C@H]3CC[C@@H](CO)O[C@H]3C[C@H]2NS(=O)(=O)c2ccccc2)cc1
O=S(=O)(NC[C@@H]1CC[C@H]2[C@H](CN2Cc2cccc(-c3ccccn3)c2)O1)c1ccccc1
CC(C)CC#Cc1ccc2c(c1)O[C@@H](CN(C)Cc1ccccc1F)[C@H](C)CN([C@H](C)CO)S2(=O)=O
COc1ccc(S(=O)(=O)Nc2ccc3c(c2)C(=O)N([C@H](C)CO)C[C@@H](C)[C@@H](CN(C)Cc2ccc(C(F)(F)F)cc2)OCCCC[C@H](C)O3)cc1
COc1ccc(S(=O)(=O)N(C)C[C@H]2OCCCC[C@@H](C)Oc3ccc(NS(=O)(=O)c4ccc(Cl)cc4)cc3C(=O)N([C@H](C)CO)C[C@H]2C)cc1
C[C@H](CO)N1C[C@H](C)[C@@H](CN(C)S(=O)(=O)c2ccc(F)cc2)Oc2cc(C3=CCCCC3)ccc2S1(=O)=O
C[C@@H]1CN([C@@H](C)CO)C(=O)c2cc(NS(=O)(=O)c3ccccc3)ccc2O[C@@H](C)CCCCO[C@@H]1CN(C)Cc1ccc(C(F)(F)F)cc1
COc1ccc(S(=O)(=O)Nc2ccc3c(c2)C(=O)N([C@@H](C)CO)C[C@H](C)[C@H](CN(C)S(=O)(=O)c2ccc(Cl)cc2)OCCCC[C@@H](C)O3)cc1
C[C@@H]1CN([C@@H](C)CO)S(=O)(=O)c2ccc(/C=C/c3ccccc3)cc2O[C@H]1CN(C)C(=O)NC1CCCCC1
COc1ccc(S(=O)(=O)Nc2ccc3c(c2)CC(=O)N([C@@H](C)CO)C[C@H](C)[C@H](CN(C)Cc2ccc(Oc4ccccc4)cc2)O3)cc1
COc1ccc(S(=O)(=O)Nc2ccc3c(c2)C(=O)N([C@H](C)CO)C[C@H](C)[C@H](CN(C)S(=O)(=O)c2cccs2)OCCCC[C@H](C)O3)cc1
CN1c2ccc(-c3ccc(F)cc3)cc2[C@@H]2[C@@H](CCN2C(=O)c2ccncc2)[C@@H]1CO
COc1ccccc1S(=O)(=O)N(C)C[C@@H]1Oc2cc(C#CCC(C)C)ccc2S(=O)(=O)N([C@@H](C)CO)C[C@@H]1C
C[C@H](CO)N1C[C@H](C)[C@H](CN(C)C(=O)Nc2ccc(F)cc2)Oc2ccc(NC(=O)Nc3ccc(F)cc3)cc2C1=O
C[C@H]1CN([C@@H](C)CO)C(=O)Cc2cc(NS(=O)(=O)c3ccccc3)ccc2O[C@H]1CN(C)Cc1ccc(C(=O)Nc2ccccc2N)cc1
C[C@@H]1CN([C@H](C)CO)C(=O)c2c(c3ccccc3n2C)-c2ccccc2CO[C@H]1CN(C)S(=O)(=O)c1ccc([N+](=O)[O-])cc1
Cc1ccc(-c2ccc3c(c2)O[C@@H](CN(C)Cc2ccccn2)[C@H](C)CN([C@@H](C)CO)S3(=O)=O)cc1
CO[C@H]1CN(C)C(=O)c2cc(NC(=O)NC3CCCCC3)ccc2OC[C@H](C)N(CCc2ccccc2)C[C@@H]1C
C[C@H](CO)N1C[C@H](C)[C@H](CN(C)S(=O)(=O)c2ccc(F)cc2)Oc2c(NC(=O)c3nc4ccccc4s3)cccc2C1=O
O=C(NCC[C@@H]1CC[C@@H](NC(=O)C2CC2)[C@@H](CO)O1)c1cc(Cl)cc(Cl)c1
COc1cccc(NC(=O)N2CC(=O)N3[C@H](C2)[C@H](c2ccc(C#CCC4CCCC4)cc2)[C@@H]3CO)c1
COc1ccccc1-c1ccc2c(c1)O[C@@H](CN(C)S(=O)(=O)c1ccc(F)cc1)[C@@H](C)CN([C@H](C)CO)S2(=O)=O
C[C@@H]1CCCCO[C@@H](CN(C)Cc2ccc(C(F)(F)F)cc2)[C@H](C)CN([C@H](C)CO)C(=O)c2cc(NS(=O)(=O)c3ccccc3)ccc2O1
C[C@H](NC(=O)[C@@H]1[C@@H](CO)[C@@H]2Cn3c(cccc3=O)[C@H]1N2Cc1ccccc1)c1ccccc1
Cc1ccc(S(=O)(=O)N(C)C[C@H]2Oc3ccc(NC(=O)Cn4cnnn4)cc3CC(=O)N([C@@H](C)CO)C[C@H]2C)cc1
CN1c2ccc(-c3ccccc3)cc2[C@H]2[C@H](CCN2C(=O)Cc2ccccn2)[C@H]1CO
CCCC#Cc1ccc2c(c1)[C@@H]1[C@@H](CCN1S(=O)(=O)c1ccccc1C)[C@@H](CO)N2
COc1ccc(S(=O)(=O)Nc2ccc3c(c2)C(=O)N([C@@H](C)CO)C[C@H](C)[C@@H](CN(C)S(=O)(=O)c2ccccc2)OCCCC[C@@H](C)O3)cc1
O=C(C[C@H]1CC[C@H]2[C@@H](COC[C@@H](O)CN2S(=O)(=O)c2ccccc2)O1)Nc1ccc(-c2ccccc2)cc1
C[C@@H]1CCCCO[C@H](CN(C)Cc2ccc(C(F)(F)F)cc2)[C@@H](C)CN([C@@H](C)CO)C(=O)c2cc(NS(=O)(=O)c3ccc(F)cc3)ccc2O1
